The record followed here is publication PMC4336329 (PLoS ONE, 2015).

Screen size: about 310,000 compounds; about 14,000 (4.5%) showed an effect of 50% or more. Effects have a minus sign here. What follows is part of a selection rich in strong results, with near analogues and random picks from the rest.
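Also: peak tail current of the secondary pulse compared with the same well before compound.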

In the assay the target is human ether-à-go-go-related gene (hERG) potassium channel (human, UniProt Q12809). Briefly: primary screen, population patch clamp on CHO cells stably expressing hERG; higher = less effect of the substance.
Chain of human ether-à-go-go-related gene (hERG) potassium channel (Q12809 whole entry, looked up): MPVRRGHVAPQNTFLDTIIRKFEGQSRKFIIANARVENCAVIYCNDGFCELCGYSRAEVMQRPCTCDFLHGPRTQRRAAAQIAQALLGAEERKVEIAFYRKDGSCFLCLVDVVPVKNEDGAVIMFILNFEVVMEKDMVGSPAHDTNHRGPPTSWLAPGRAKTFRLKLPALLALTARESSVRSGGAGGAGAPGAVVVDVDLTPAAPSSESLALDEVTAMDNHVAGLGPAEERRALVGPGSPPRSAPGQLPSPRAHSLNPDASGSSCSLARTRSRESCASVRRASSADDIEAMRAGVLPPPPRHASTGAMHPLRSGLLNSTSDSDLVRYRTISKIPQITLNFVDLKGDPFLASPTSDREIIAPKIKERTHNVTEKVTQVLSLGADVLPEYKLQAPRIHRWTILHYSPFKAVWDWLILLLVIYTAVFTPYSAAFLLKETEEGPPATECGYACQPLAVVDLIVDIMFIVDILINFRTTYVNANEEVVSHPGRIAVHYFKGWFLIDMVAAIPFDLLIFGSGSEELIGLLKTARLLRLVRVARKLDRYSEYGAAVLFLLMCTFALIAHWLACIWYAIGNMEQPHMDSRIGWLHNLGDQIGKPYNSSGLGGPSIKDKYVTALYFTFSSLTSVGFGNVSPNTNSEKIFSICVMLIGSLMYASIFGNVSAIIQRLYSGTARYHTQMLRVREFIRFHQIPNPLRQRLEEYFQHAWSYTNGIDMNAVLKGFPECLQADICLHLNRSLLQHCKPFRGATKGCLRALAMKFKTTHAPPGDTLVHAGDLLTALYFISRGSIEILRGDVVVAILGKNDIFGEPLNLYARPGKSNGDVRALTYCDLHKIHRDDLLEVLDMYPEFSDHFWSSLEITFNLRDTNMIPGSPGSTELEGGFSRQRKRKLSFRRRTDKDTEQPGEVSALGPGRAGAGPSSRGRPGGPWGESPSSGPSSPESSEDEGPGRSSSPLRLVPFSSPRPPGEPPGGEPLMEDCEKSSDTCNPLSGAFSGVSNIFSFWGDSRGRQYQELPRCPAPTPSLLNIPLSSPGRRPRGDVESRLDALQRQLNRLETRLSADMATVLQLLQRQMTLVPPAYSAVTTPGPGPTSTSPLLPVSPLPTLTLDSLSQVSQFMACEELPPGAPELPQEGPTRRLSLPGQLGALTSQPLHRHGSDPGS
Consider `Cc1ccc2ccc(C(Nc3ccccn3)c3ccccc3)c(O)c2n1` (stereo not shown), for which the “hERG current change (%, negative = inhibition) at 10uM” value is on record as -3.72%.

With `O=C(COC(=O)CCCN1C(=O)c2ccccc2C1=O)Nc1cc(Cl)cc(Cl)c1`, the “hERG current change (%, negative = inhibition) at 10uM” value was -3.11%. For `CCN1CCSc2ccc(C(=O)Nc3ccc(NC(C)=O)cc3)cc21` the value was 1.22%; for `Cc1cc(N2CCOCC2)nc2ccc(Cl)cc12`, 9.25%.

In the case of `CC1CCN(c2ccc3nnc(CCC(=O)N4CCN(c5ccccc5F)CC4)n3n2)CC1`, the “hERG current change (%, negative = inhibition) at 10uM” value is -62.6%.

With `Nc1c(NCCc2ccccc2)c2ccccc2oc1=O`, the “hERG current change (%, negative = inhibition) at 10uM” value is -11.9%.

In the case of `Br.CC(C)(C)C(=O)Cn1c(=N)n(Cc2ccccc2Cl)c2ccccc21`, the “hERG current change (%, negative = inhibition) at 10uM” value is given as -49.2%. Then `CCOCCCNC(=O)c1cn(CC)c2ccc(S(=O)(=O)N(C)C3CCCCC3)cc2c1=O`, with -55.7%. Then `Clc1ccc(CN2CCCCCC2)cc1Cl`, with -7.66%; and `CN(C(=O)Nc1ccccc1)C1CCCCC1`, with 10.2%; and `CCn1c(N2CCN(C(=O)NC3CCCCC3)CC2)nc2ccccc21`, with -32.5%. Then `CC(c1ccccc1)C1CC(=O)N(Cc2ccco2)C1=O` (stereo not shown), with 25.9%; and `Cc1ccc2nc(CSc3nnc(-c4ccco4)o3)cc(=O)n2c1`, with -64.9%.

For `COc1ccc(CN2CCC(n3nccc3NC(=O)C3CCCC3)CC2)c(OC)c1`, the “hERG current change (%, negative = inhibition) at 10uM” value is -73.2%. Then `CC(C)CNC(=S)NC(=O)c1ccc(F)cc1`, with 5.45%; and `CN(C)CCSc1nc(-c2ccccc2)nc2c1CCC2`, with -61.3%. As for `COc1ccc(S(=O)(=O)N2CCC(n3cnc4cc(C(F)(F)F)ccc43)CC2)cc1`, the “hERG current change (%, negative = inhibition) at 10uM” value is recorded as -73.1%. Then `CCOc1ccccc1C(=O)Nc1cc(Cl)ccc1O`, with 14.7%; and `CN1CCN(CCNC(=O)Nc2ccc([N+](=O)[O-])cc2)CC1`, with -25.7%; and `CCOC(=O)c1[nH]c(C)c(C(=O)OCC(=O)N(Cc2ccccc2)C(C)C)c1C`, with -15.8%. Turning to `CC(NCc1ccc(Cl)cc1)C(O)c1ccccc1.Cl` (stereo not shown), the “hERG current change (%, negative = inhibition) at 10uM” value is given as 0.613%. Then `O=c1ccc2cc(S(=O)(=O)Nc3ccc(Br)cc3)ccc2o1`, with 5.32%; and `COCCNC(=O)C(c1ccc(F)cc1)N(C(=O)CCC(=O)Nc1nccs1)c1ccc(C)cc1` (stereo not shown), with -14.1%. With `COc1cc(C(=O)OCCn2c(=O)c3c(ncn3CCN(C)C)n(C)c2=O)cc(OC)c1OC.Cl`, the “hERG current change (%, negative = inhibition) at 10uM” value is -2.6%. For `CC(C)(C)C(=O)Nc1cc2c3c(c1)CC(=O)N3CCC2` the value was 18.3%; for `Cc1cc(SCC(=O)NCCN2C(=O)CSC2=O)nc2c(C)cccc12`, 0.207%; for `CCOCCn1c(CN2CCN(c3ccc(OC)cc3)CC2)nc2c1c(=O)n(C)c(=O)n2C`, -41.2%. For `CC(OC(=O)/C=C/c1ccc(Br)cc1)C(=O)N1CCOCC1` (stereo not shown) the value was -10.8%; for `Cc1cc(C)cc(OCC(=O)Nc2ccc(CN3CCCCC3)cc2)c1`, -43.7%. For `Cc1cc(C)cc(N(CC(=O)Nc2ccccc2-c2ccccc2)S(=O)(=O)c2ccccc2)c1` the value was 13.1%; for `CC(=O)N1CCN(CCN=Cc2c(O)n(-c3ccc(F)cc3)c(=S)[nH]c2=O)CC1`, 22.1%. As to `CCN1CCN(C(=S)Nc2cc(C(=O)OC)ccc2C(=O)OC)CC1`, the “hERG current change (%, negative = inhibition) at 10uM” value is 16.9%. For `COCC(O)CSc1c([N+](=O)[O-])nc(C)n1Cc1ccc(OC)c([N+](=O)[O-])c1` (stereo not shown) the value was -2.82%; for `C=CCN(CC=C)C(=O)c1ccc(OC2CCN(Cc3ccccn3)CC2)cc1`, -9.67%. As for `CC(=C/c1ccccc1)/C=C1/SC(N2CCOCC2)=NC1=O`, the “hERG current change (%, negative = inhibition) at 10uM” value is reported as -20.1%. Then `COc1ccccc1NC(=S)N1CC(C)OC(C)C1` (stereo not shown), with 19.5%; and `[O-][N+]1=C(c2cccs2)CN(O)C1`, with 8.57%. For `Cc1ccc(/C=N/NC(=O)Cn2cnc3ccccc32)cc1` the value was 14.4%; for `Cc1ccccc1NC(=O)Cc1nc(COC(=O)c2ccc(Cl)c(S(N)(=O)=O)c2)cs1`, -60.9%.

For the compound `COc1cccc(CNC(=O)COC(=O)c2cc([N+](=O)[O-])ccc2N2CCCC2)c1`, the “hERG current change (%, negative = inhibition) at 10uM” value was -56.9%. For `CCc1nnc(NC(=O)CSc2nc3[nH]c(=O)cc(O)c3s2)s1` the value was -0.838%. On to `CCOC(=O)c1ccc(NC(=S)N(CCCN2CCCC2)Cc2cccs2)cc1`, for which the “hERG current change (%, negative = inhibition) at 10uM” value was -67.5%. Then `Cc1ccc(S(=O)(=O)N(C)CC(=O)N2CCN(Cc3ccc4c(c3)OCO4)CC2)cc1`, with -66.6%; and `O=C(O)c1ccc(NC(=S)NC(=O)c2ccc(-c3ccccc3)cc2)cc1`, with 19.4%; and `OCCCC1CCCCN1Cc1nc(Cc2ccccc2Cl)no1` (stereo not shown), with -78.9%. Then `Cc1ccc(C)c(CN2CCC(CNC(=O)Nc3ccc(C)c(F)c3)CC2)c1`, with -27.5%.
